Activity calls are given as the source filed them. Rule for the calls: active = hit-call score of the fitted dose curve at least 0.9, where 1 is the maximum; inactive = score below 0.9.
What follows are compounds tested against Cellular tumor antigen p53 (Homo sapiens) (UniProt P04637) (assay: ATG_p53_CIS: Attagene CIS-FACTORIAL HepG2 Assay for human p53 Transcription Factor (AID 2282994)). Details: HepG2 p53 cis-element reporter, Attagene mRNA; actives raise or lower the signal.
Procedure: ATG_CIS is a cell-based, multiplexed-readout assay that uses HepG2, a human liver cell line, with measurements taken at 24 hours after chemical dosing in a 24-well plate.ATG_p53_CIS is one of 52 assay component(s) measured or calculated from the ATG_CIS assay. It is designed to make measurements of mRNA induction, a form of inducible reporter, as detected with fluorescence intensity signals by Reverse transcription polymerase chain reaction (RT-PCR) and Capillary electrophoresis technology.Data from the assay component ATG_p53_CIS was analyzed into 1 assay endpoint. This assay endpoint, ATG_p53_CIS, was analyzed with bidirectional fitting relative to DMSO as the negative control and baseline of activity. Using a type of inducible reporter, measures of mRNA for gain or loss-of-signal activity can be used to understand the reporter gene at the transcription factor-level as they relate to the gene TP53. Furthermore, this assay endpoint can be referred to as a primary readout, because this assay has produced multiple assay endpoints where this one serves a reporter gene function. To generalize the intended target to other relatable targets, this assay endpoint is annotated to the dna binding intended target family, where the subfamily is tumor suppressor.
Human liver HepG2 cells are transiently transfected with multiple reporter transcription units (MRTUs) in 6-well plates using FuGene 6 reagent (Roche; 3 ml FuGene/1 mg DNA). The MRTU constructs are regulated by a cis-regulating element (promoter). […] A major difference between the CIS and TRANS system is that in CIS activities of endogenous TFs are measured, whereas the TRANS assay evaluates changes in activities of exogenous, chimeric NR-Gal4 proteins. […] At the end of 24 hour incubation, total RNA was isolated using TriZol reagent (Invitrogen). The isolated RNA is then reverse-transcribed using oligo(dT) primer and Mo-MLV reverse transcriptase (Invitrogen) with DNAse I (Ambion) treatment for 30 min. The one-tenth of the produced cDNA was amplified by PCR using Taq DNA polymerase (Invitrogen) and two reporter sequence-specific primers. The PCR products were fluorescently labeled by primer extension with 6-arboxyfluorescein (6-FAM) 5'-labeled reporter sequence-specific primer (2 min at 95 C, 20 s at 68 C and 10 min at 72 C) and these products were digested with 5U of HpaI (New England Biolabs) for 2h at 37 C. The fragments were purified using Qiaquick PCR columns (Qiagen), analyzed on an ABI 3130xL genetic analyzer (Applied Biosystems) with peak positions identified by using a set of X-rhodamine (ROX)-labeled MapMarker1000 molecular weight standards (BioVentures). The raw capillary electrophoresis data was processed using Attagraph software (Attagene).

Sequence of Cellular tumor antigen p53 (Homo sapiens) (P04637 whole entry, looked up): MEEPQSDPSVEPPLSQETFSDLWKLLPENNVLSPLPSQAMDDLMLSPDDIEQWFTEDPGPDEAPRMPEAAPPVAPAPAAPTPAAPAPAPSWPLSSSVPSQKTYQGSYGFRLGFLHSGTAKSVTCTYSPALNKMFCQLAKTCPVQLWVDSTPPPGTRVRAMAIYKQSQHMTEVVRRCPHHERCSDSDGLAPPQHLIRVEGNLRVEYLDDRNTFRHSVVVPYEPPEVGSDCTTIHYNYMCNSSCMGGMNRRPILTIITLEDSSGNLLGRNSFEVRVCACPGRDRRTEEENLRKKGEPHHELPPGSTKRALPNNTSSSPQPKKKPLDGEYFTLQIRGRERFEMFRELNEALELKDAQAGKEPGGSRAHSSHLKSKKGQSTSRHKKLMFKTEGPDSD

With CCCCC(O)(Cn1cncn1)c1ccc(Cl)cc1Cl (stereo not given) as the compound, how does the outcome read?
Its outcome is “inactive”.

CN/C(=N\[N+](=O)[O-])NCc1cnc(Cl)s1 was tested. Which outcome did it give?
The outcome was “inactive”.

CCN(CC)c1nc(C)cc(OP(=S)(OC)OC)n1 was tested. Which outcome did it give?
The outcome was “inactive”.

CC(C)N1C(=O)N(c2ccccc2)CSC1=NC(C)(C)C was tested. Which outcome did it give?
The outcome was “inactive”.

N#CN=C1SCCN1Cc1ccc(Cl)nc1 was tested. Which outcome did it give?
Its outcome is “inactive”.

O=c1n(Cl)c(=O)n(Cl)c(=O)n1Cl was tested. Which outcome did it give?
The outcome was “inactive”.

CCCC(=NOCC)C1=C(O)CC(CC(C)SCC)CC1=O (stereo not given) was tested. Which outcome did it give?
Its outcome is “inactive”.

CCOc1nc(C(Cl)(Cl)Cl)ns1 was tested. Which outcome did it give?
The outcome was “inactive”.

CS(=O)(=O)c1cc(C(F)(F)F)ccc1C(=O)c1cnoc1C1CC1 was tested. Which outcome did it give?
Its outcome is “inactive”.

Cc1c(COC(=O)[C@@H]2[C@H](/C=C(\Cl)C(F)(F)F)C2(C)C)cccc1-c1ccccc1 was tested. Which outcome did it give?
The outcome was “inactive”.

For COc1ccc(-c2ccccc2)cc1NNC(=O)OC(C)C, which outcome is on record?
The outcome was “inactive”.

For CCCCC(C#N)(Cn1cncn1)c1ccc(Cl)cc1 (stereo not given), which outcome is on record?
The outcome was “inactive”.

CCCCOCN(C(=O)CCl)c1c(CC)cccc1CC was tested. Which outcome did it give?
Its outcome is “inactive”.

How did the outcome turn out when Nc1c(Cl)c(Cl)nc(C(=O)O)c1Cl was run?
The outcome was “inactive”.

How did the outcome turn out when CS(=O)(=O)c1ccc(C(=O)C2C(=O)CCCC2=O)c([N+](=O)[O-])c1 was run?
Its outcome is “inactive”.

Which outcome does the source give for CC1(C)C(C=C(Cl)Cl)C1C(=O)OC(C#N)c1cccc(Oc2ccccc2)c1 (stereo not given) here?
Its outcome is “inactive”.

With CC(C)Oc1cccc(NC(=O)c2ccccc2C(F)(F)F)c1 as the compound, how does the outcome read?
Its outcome is “inactive”.

For Cc1cc(C)nc(Nc2ccccc2)n1, which outcome is on record?
Its outcome is “inactive”.

With CCNP(=S)(OC)O/C(C)=C/C(=O)OC(C)C (stereo not given) as the compound, how does the outcome read?
The outcome was “inactive”.

With CC1(C)CON(Cc2ccccc2Cl)C1=O as the compound, how does the outcome read?
The outcome was “inactive”.

How did the outcome turn out when CC(C)Nc1nc(Cl)nc(NC(C)C)n1 was run?
The outcome was “inactive”.

With COc1cc(OC)nc(NC(=O)NS(=O)(=O)c2ncccc2OCC(F)(F)F)n1 as the compound, how does the outcome read?
Its outcome is “inactive”.

Which outcome does the source give for COC(=O)NC(=S)Nc1ccccc1NC(=S)NC(=O)OC here?
Its outcome is “inactive”.

How did the outcome turn out when Nc1c(Cl)c(F)nc(OCC(=O)O)c1Cl was run?
Its outcome is “inactive”.

With Nc1cnn(-c2ccccc2)c(=O)c1Cl as the compound, how does the outcome read?
Its outcome is “inactive”.

For CC(C)NC(=O)N1CC(=O)N(c2cc(Cl)cc(Cl)c2)C1=O, which outcome is on record?
Its outcome is “inactive”.

How did the outcome turn out when COC(=O)N(C(=O)N1CO[C@@]2(C(=O)OC)Cc3cc(Cl)ccc3C2=N1)c1ccc(OC(F)(F)F)cc1 was run?
The outcome was “inactive”.

For Cc1cnc(C2=NC(C)(C(C)C)C(=O)N2)c(C(=O)O)c1 (stereo not given), which outcome is on record?
Its outcome is “inactive”.

How did the outcome turn out when OC(c1ccc(Cl)cc1)(c1ccc(Cl)cc1)C(Cl)(Cl)Cl was run?
Its outcome is “inactive”.

How did the outcome turn out when COC(=O)NS(=O)(=O)c1ccc(N)cc1 was run?
Its outcome is “inactive”.

For CSC(=O)c1c(C(F)F)nc(C(F)(F)F)c(C(=O)SC)c1CC(C)C, which outcome is on record?
The outcome was “inactive”.

For COc1cc(Cl)c(OC)cc1Cl, which outcome is on record?
The outcome was “inactive”.

O=C(Nc1ccccc1-c1ccc(Cl)cc1)c1cccnc1Cl was tested. Which outcome did it give?
The outcome was “inactive”.

Clc1cccc(C(Cl)(Cl)Cl)n1 was tested. Which outcome did it give?
Its outcome is “inactive”.

Which outcome does the source give for CO/N=C(/C1=NOCCO1)c1ccccc1Oc1ncnc(Oc2ccccc2Cl)c1F here?
The outcome was “inactive”.

CN=C=S was tested. Which outcome did it give?
The outcome was “inactive”.

How did the outcome turn out when CNC(=O)N(C)c1nnc(C(C)(C)C)s1 was run?
Its outcome is “inactive”.

For O=C1C2CC=CCC2C(=O)N1SC(Cl)(Cl)Cl (stereo not given), which outcome is on record?
Its outcome is “inactive”.

With CCC(C)n1c(=O)[nH]c(C)c(Br)c1=O (stereo not given) as the compound, how does the outcome read?
The outcome was “inactive”.

Which outcome does the source give for N#Cc1c[nH]cc1-c1cccc2c1OC(F)(F)O2 here?
Its outcome is “inactive”.

From PubChem BioAssay (EPA / NIEHS)
